# PubChem BioAssay (EPA / NIEHS)
# Values joined by “and” are separate entries in the source; they are usually repeats but may differ in a detail not shown here. Equal values may be shown once. Results filed as inconclusive are left out. Active and inactive are the calls of the source. The calls were made as follows: active = hit-call score of the fitted dose curve at least 0.9, where 1 is the maximum; inconclusive = response in the unintended direction; inactive = score below 0.9.
# Target: rat Thyrotropin Releasing Hormone Receptor (TRH), Trhr (gene 25570) (UniProt Q01717)
# Sequence (Q01717 whole entry, looked up): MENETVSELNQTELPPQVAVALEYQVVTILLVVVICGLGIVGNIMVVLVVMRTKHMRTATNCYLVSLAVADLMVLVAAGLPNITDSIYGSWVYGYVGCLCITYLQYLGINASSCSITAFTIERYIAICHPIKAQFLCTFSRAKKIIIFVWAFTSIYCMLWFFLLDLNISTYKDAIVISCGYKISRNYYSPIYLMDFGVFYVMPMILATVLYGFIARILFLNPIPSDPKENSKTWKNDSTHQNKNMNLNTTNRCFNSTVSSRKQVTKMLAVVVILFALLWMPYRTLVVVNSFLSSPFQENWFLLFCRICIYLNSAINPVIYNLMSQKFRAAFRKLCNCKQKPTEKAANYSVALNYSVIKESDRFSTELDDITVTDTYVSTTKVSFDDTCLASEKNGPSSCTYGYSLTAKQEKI
# Assay: NVS_GPCR_rTRH: NovaScreen (NVS) G Protein-Coupled Receptor Assay for rat Thyrotropin Releasing Hormone Receptor (TRH) (AID 2283329);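 also: hit means lower bound tracer signal versus DMSO baseline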
# In short: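 Rat forebrain membrane prep, radioligand displacement, filter scintillation readout at 4 h. Single conc 25 uM, duplicate; actives retested as concentration series. DMSO = negative control/baseline.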
row,SMILES,outcome
1,CCN(CC)c1ccc2c(-c3ccccc3C(=O)O)c3ccc(=[N+](CC)CC)cc-3oc2c1,inactive
2,CC1COc2ccccc2N1C(=O)C(Cl)Cl (configuration not stated),inactive
3,C=CCOc1nc(OCC=C)nc(OCC=C)n1,inactive
4,CCCCCCCCCCCCN,inactive

# Target: human Peripheral-type Benzodiazepine Receptor (PBR), TSPO (gene 706) (UniProt P30536)
# Sequence (P30536 whole entry, looked up): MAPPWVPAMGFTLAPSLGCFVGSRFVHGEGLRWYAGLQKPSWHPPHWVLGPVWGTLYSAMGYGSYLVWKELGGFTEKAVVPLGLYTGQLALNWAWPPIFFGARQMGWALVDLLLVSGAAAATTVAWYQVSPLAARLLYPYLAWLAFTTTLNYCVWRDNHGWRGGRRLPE
# Assay: NVS_MP_hPBR: NovaScreen (NVS) Membrane Protein Assay for human Peripheral-type Benzodiazepine Receptor (PBR) (AID 2283331);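 also: hits reduce radioligand binding relative to DMSO baseline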
# In short: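 Radioligand displacement on human colonic cell membranes, 1 h incubation; bound radioactivity by filtration and scintillation counting. Primary screen in duplicate at 25 uM single concentration, actives followed up in concentration series; loss of binding versus DMSO.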
row,SMILES,AC50
1,CN(CCOc1ccc(CC2SC(=O)NC2=O)cc1)c1ccccn1 (configuration not stated),5.39 µM (active)
2,O=C(Oc1ccccc1)c1ccc(O)cc1,9.99 µM (active)
3,CCN(CC)c1ccc2c(-c3ccccc3C(=O)O)c3ccc(=[N+](CC)CC)cc-3oc2c1,16.8 µM (active)
4,C=CCOc1nc(OCC=C)nc(OCC=C)n1,14.3 µM (active)

# Target: rat Peripheral-type Benzodiazepine Receptor (PBR), Tspo (gene 24230) (UniProt P16257)
# Sequence (P16257 whole entry, looked up): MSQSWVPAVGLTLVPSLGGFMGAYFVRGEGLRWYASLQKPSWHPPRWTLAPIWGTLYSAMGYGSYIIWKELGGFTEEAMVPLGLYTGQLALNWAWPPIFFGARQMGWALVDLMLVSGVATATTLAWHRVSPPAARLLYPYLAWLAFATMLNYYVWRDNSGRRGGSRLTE
# Assay: NVS_MP_rPBR: NovaScreen (NVS) Membrane Protein Assay for rat Peripheral-type Benzodiazepine Receptor (PBR) (AID 2283335)
# In short: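 Radioligand displacement, rat kidney membrane prep, 1 h exposure, filter-based scintillation read; DMSO baseline, loss-of-signal scored. Primary screen at 25 uM in duplicate, actives followed up in concentration series.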
SMILES,AC50,outcome
CN(CCOc1ccc(CC2SC(=O)NC2=O)cc1)c1ccccn1 (configuration not stated),12.9 µM (active),–
CCCCCCCCCCC(CO)CCCCCCCC (configuration not stated),–,inactive
O=C(Oc1ccccc1)c1ccc(O)cc1,4.86 µM (active),–
CCCCCCCCCCCCCCCCCC(=O)OCC(CC)CCCC (configuration not stated),–,inactive
CCN(CC)c1ccc2c(-c3ccccc3C(=O)O)c3ccc(=[N+](CC)CC)cc-3oc2c1,13.2 µM (active),–
CC1COc2ccccc2N1C(=O)C(Cl)Cl (configuration not stated),11 µM (active) and 9.31 µM (active),–
C=CCOc1nc(OCC=C)nc(OCC=C)n1,6.87 µM (active),–

# Target: bovine Estrogen Receptor (ER), ESR1 (gene 407238) (UniProt P49884)
# Sequence (P49884 whole entry, looked up): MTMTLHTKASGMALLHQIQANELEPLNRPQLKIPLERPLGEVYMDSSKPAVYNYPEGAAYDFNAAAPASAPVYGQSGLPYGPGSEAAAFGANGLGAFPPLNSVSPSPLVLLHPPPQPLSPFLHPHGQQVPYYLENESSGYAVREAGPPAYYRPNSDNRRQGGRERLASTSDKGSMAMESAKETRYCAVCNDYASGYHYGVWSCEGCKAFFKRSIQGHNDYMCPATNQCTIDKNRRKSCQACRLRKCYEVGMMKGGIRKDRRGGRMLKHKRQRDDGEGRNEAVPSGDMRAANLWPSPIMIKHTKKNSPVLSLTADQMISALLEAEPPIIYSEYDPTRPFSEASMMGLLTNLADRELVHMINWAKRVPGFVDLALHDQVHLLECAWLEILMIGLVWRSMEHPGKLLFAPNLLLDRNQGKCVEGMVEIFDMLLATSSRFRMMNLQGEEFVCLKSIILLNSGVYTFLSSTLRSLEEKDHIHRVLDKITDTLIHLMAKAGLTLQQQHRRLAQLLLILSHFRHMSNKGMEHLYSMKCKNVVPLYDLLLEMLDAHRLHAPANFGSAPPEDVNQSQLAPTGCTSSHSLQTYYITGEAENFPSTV
# Assay: NVS_NR_bER: NovaScreen (NVS) Nuclear Receptor Binding Assay for bovine Estrogen Receptor (ER) (AID 2283345);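 also: actives lower the bound radioligand count which means they displace the ER ligand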
# In short: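 Scintillation counting of displaced radioligand gave the readout; bovine uterine membrane extract supplied the receptor. Measured 18 h post-dose, normalized to DMSO baseline. Single 25 uM duplicate screen preceded concentration-response follow-up.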
SMILES,outcome,AC50
CN(CCOc1ccc(CC2SC(=O)NC2=O)cc1)c1ccccn1 (configuration not stated),inactive,–
CNCCCC12CCC(c3ccccc31)c1ccccc12,inactive,–
NC(=O)Nc1ccc(Cl)cc1,inactive,–
CC(C)=CCO,inactive,–
Cc1cc(C2(c3cc(C)c(O)cc3C)OS(=O)(=O)c3ccccc32)c(C)cc1O,–,10.6 µM (active)
CCCCCCCCC=O,inactive,–
CC(C)(C)C(=O)c1ccccc1,inactive,–
CCCCCCCCCC=O,inactive,–
NNc1nc(-c2ccc(N)cc2)cs1,inactive,–
O=C(O)CCSCCC(=O)O,inactive,–
CN(C)c1ccc(O)c2c1C[C@H]1C[C@H]3[C@H](N(C)C)C(=O)C(C(N)=O)=C(O)[C@@]3(O)C(=O)C1=C2O,inactive,–
c1cc(C(c2ccc(OCC3CO3)cc2)c2ccc(OCC3CO3)cc2)ccc1OCC1CO1 (configuration not stated),inactive,–
Nc1cccc(S(=O)(=O)c2cccc(N)c2)c1,inactive,–
C#C[C@]1(O)CC[C@H]2[C@@H]3CCC4=Cc5oncc5C[C@]4(C)[C@H]3CC[C@@]21C,inactive,–
CCCc1c(OCCCOc2ccc(OCC(=O)O)cc2)ccc(C(C)=O)c1O,inactive,–
CC(C)c1cccc(O)c1,inactive,–
CC1COc2ccccc2N1C(=O)C(Cl)Cl (configuration not stated),–,0.588 µM (active)
C=CC(=O)OCC(O)COc1ccccc1 (configuration not stated),inactive,–
CC1=CCC2C(C1)C2(C)C (configuration not stated),inactive,–
CC(C)C(C)(C)C(C)(C)C(C)(C)S,inactive,–
O=Nc1ccc(Nc2ccccc2)cc1,inactive,–
CC(=O)[C@H]1CC[C@H]2[C@@H]3CC=C4C[C@@H](O)CC[C@]4(C)[C@H]3CC[C@]12C,inactive,–
